Data published in PubChem BioAssay.
Several values for one entry are separate records, joined by “and”; a condition that tells them apart may be missing. Equal values may be shown once. Activity calls are given as the source filed them. Cut-off read from the data, not from the text of the source, unless noted: active = inhibition above about 80%; inactive = the rest.

What was measured:
[1] = test system: Aerobactin synthetase IucA (Klebsiella pneumoniae); experiment: inhibition of K. pneumoniae IucA enzyme – biochemical, Tocris library, absorbance (AID 1345561; call rule not given here;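 note: 100% = enzyme without compound and 0% = no enzyme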); settings: purified IucA enzyme assay, absorbance (OD) read-out; stronger effect = lower value;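 tested at 8 µM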
[2] = viability loss with induced miR-34 in A549 – imaging, A549 dox-inducible miR-34, nuclei and caspase counts, primary screen (AID 1347080;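 active = compounds whose cell count with miR-34 switched on is under 0.7 times the count with it off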); settings: A549 miR-34 inducible, Hoechst nuclei count, 48 h
[3] = galactose survival enhancers in mitochondrial complex I cybrids – cell-based, galactose medium, ATP luminescence, primary screen (AID 1645843;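 active = z-score of at least 1.8 in each of two replicates, scored against plate mean and spread of sample wells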;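 note: positive z means more ATP and so rescue of galactose-driven cybrid death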); settings: complex I mutant cybrid cells, 72 h, stronger effect = higher value
[4] = growth inhibition, single agent or in combination, cell-based, chromothripsis tumors, cisplatin or BGB combos (AID 1671449); settings: LFS_MB_P medulloblastoma cells;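 note: cells exposed for 96 hours; 0% = vehicle DMSO and 100% = killing by high DMSO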
[5] = growth inhibition, single agent and combos, cell-based, chromothripsis tumors, cisplatin or BGB combos (AID 1671450); settings: HDN33 neuroblastoma cells, stronger effect = higher value;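 note: cells exposed to compound for four days; 0% = vehicle DMSO and 100% = cell killing by high DMSO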
[6] = growth inhibition, single agents and combos, ICB984, cell-based, cisplatin or BGB combos, synergistic combos for chromothripsis tumors (AID 1671451; call rule not given here;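 note: cells exposed for 96 hours before readout; 0% = vehicle DMSO and 100% = killing by high DMSO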); settings: ICB984 medulloblastoma cells, drug combinations, stronger effect = higher value
[7] = growth inhibition, single agents and combos, LFS_MB_1R, cell-based, cisplatin or BGB combos, synergistic combos for chromothripsis tumors (AID 1671452); settings: LFS_MB_1R medulloblastoma cells, stronger effect = higher value;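 note: cells exposed for 96 hours before readout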
[8] = growth inhibition, single agents and combos, HTB85, cell-based, BGB or cisplatin IC20 combos, synergistic combos for chromothripsis tumors (AID 1671453); settings: HTB85 osteosarcoma cells, drug combinations, stronger effect = higher value;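 note: cells exposed for 96 hours before readout; 0% = vehicle DMSO and 100% = high DMSO killing control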
[9] = growth inhibition, single agents and combos, CRL2098, cell-based, BGB or cisplatin IC20 combos, synergistic combos for chromothripsis tumors (AID 1671454); settings: CRL2098 osteosarcoma cells, drug combinations, stronger effect = higher value;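 note: cells exposed for 96 h before readout; 0% = vehicle DMSO and 100% = killing by high DMSO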
[10] = growth inhibition, single agents and combos, HD-MB03, cell-based, BGB or cisplatin IC20 combos, synergistic combos for chromothripsis tumors (AID 1671455; in the data active = inhibition above about 83%;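 note: 0% = vehicle DMSO and 100% = high DMSO as cytotoxic control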); settings: HD-MB03 medulloblastoma cells, stronger effect = higher value
[11] = growth inhibition, single agents and combos, UWB1.289, cell-based, BGB or cisplatin combos, synergistic combos for chromothripsis tumors (AID 1671456); settings: UWB1.289 ovarian carcinoma cells, stronger effect = higher value;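 note: cells exposed to compound for four days; 0% = vehicle DMSO and 100% = killing by high DMSO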
[12] = growth inhibition, single agents and combos, LFS_MB_2R, cell-based, cisplatin combos, synergistic combos for chromothripsis tumors (AID 1671457); settings: LFS_MB_2R medulloblastoma cells, stronger effect = higher value;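 note: cells exposed to compound for four days before readout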
[13] = growth inhibition, MDA-MB-436, cell-based, BGB or cisplatin combos, synergistic combos for chromothripsis tumors (AID 1671458; call rule not given here;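 note: cells exposed for 96 hours; 0% = vehicle DMSO and 100% = killing by high DMSO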); settings: MDA-MB-436 breast carcinoma growth inhibition, drug combinations, stronger effect = higher value
[14] = UWB1.289_BRCA1 ovarian cancer growth, cell-based, BGB or cisplatin combinations (AID 1671459); settings: UWB1.289 BRCA1 ovarian carcinoma, drug combinations, stronger effect = higher value
[15] = drug combination toxicity in non-malignant astrocytes – cell-based, BGB or cisplatin IC20 combos, cytotoxicity control for chromothriptic childhood tumor combination screen (AID 1671460); settings: Human astrocytes, viability inhibition, drug combinations, at 0.5 µM, stronger effect = higher value;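 note: cells exposed to compounds for 96 hours before viability readout; 0% = vehicle and 100% = killing control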
[16] = BT084 cell growth, single and combined drugs, ICGC_MB145, cisplatin and BGB IC40 combos (AID 1671461); settings: BT084 medulloblastoma cells, drug combinations, stronger effect = higher value;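 note: cells exposed to drugs for 96 hours; 0% = vehicle DMSO and 100% = high DMSO full killing control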
[17] = RCMB18 cell growth, single agent and combined, cisplatin and BGB IC40 combos (AID 1671462); settings: RCMB18 medulloblastoma cells, stronger effect = higher value;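 note: cells exposed to compound for four days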
[18] = CRL1545 cell growth, single agent and combined, cisplatin and BGB IC20 combos (AID 1671464); settings: CRL1545 osteosarcoma cells, stronger effect = higher value;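 note: cells exposed to compound for 96 hours before readout; 0% = vehicle DMSO and 100% = high DMSO killing control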
[19] = P. berghei load reduction in hepatocytes – cell-based, HepG2, luciferase luminescence, HepG2 viability, primary screen (AID 624349; in the data active = parasite load remaining mostly below about 12%, no sharp cut-off; inactive = mostly above about 10%;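 note: 100% = mean of DMSO negative control wells on the same plate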); settings: P. berghei liver stage in HepG2, luciferase luminescence, concentration not given here; parasite load remaining: stronger effect = lower value; viability: measured here: HepG2 viability without parasites
[20] = compounds altering viability of human ES cells (AID 493140; call rule not given here;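 note: cells exposed to compounds for four days before counting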); settings: human embryonic stem cell survival screen; stronger effect = higher value
[21] = compounds altering circadian rhythm period length – cell-based, LOPAC library, luminescence reporter (AID 2774; call rule not given here;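 note: values are relative to mean of DMSO wells on each plate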); settings: circadian reporter cells, at 7 µM, actives lie on both sides
[22] = test system: Hepatitis C virus NS3 helicase; experiment: blockers of NS3h binding to ssDNA – biochemical, fluorescence polarization, LOPAC1280 library, primary screen (AID 687035; in the data active = inhibition above about 37%); settings: Purified HCV NS3 helicase, Cy5-dT15 ssDNA binding fluorescence polarization; stronger effect = higher value; concentration not given here
[23] = compounds altering Cy5-DNA-NS3h complex signal – biochemical, LOPAC1280, artefact control for HCV NS3 helicase inhibitor project (AID 687037; call rule not given here); settings: Cy5-DNA-NS3h complex fluorescence interference counterscreen
[24] = stronger effect = lower value, cell number ratio, induced over uninduced
[25] = measured here: relative caspase fold change +Dox/-Dox
[26] = measured here: total cells with miR-34 induction, stronger effect = lower value
[27] = measured here: total cells without miR-34 induction
[28] = measured here: combination with BGB IC40, at 0.05 µM
[29] = measured here: with BGB IC20 combination, at 0.5 µM
[30] = measured here: with cisplatin IC20 combination, at 0.5 µM
[31] = measured here: combination with cisplatin, at 0.5 µM
[32] = measured here: combination with cisplatin, at 5 µM

COc1cc(C=O)c([N+](=O)[O-])cc1OC
remaining activity [1]: 102% (inactive)
fold change [2, 24]: 0.928 (inactive)
fold change [2, 25]: 1.17
cell count [2, 26]: 8790
cell count [2, 27]: 9460
z-score [3]: -0.05 (inactive)
inhibition ([4]; at 0.5 µM, stronger effect = higher value): -16.6% (inactive)
inhibition ([4]; measured here: combination with BGB IC20, at 0.005 µM): 9.48%
inhibition ([4]; measured here: combination with BGB IC40, at 0.005 µM): -5.33%
inhibition [4, 28]: 7.41%
inhibition ([4]; measured here: combination with cisplatin, at 0.5 µM, stronger effect = higher value): -18.5%
inhibition ([4]; measured here: combination with cisplatin, at 5 µM, stronger effect = higher value): 3.4%
inhibition ([5]; BGB combo, at 5 µM): -38.7%
inhibition ([5]; at 0.5 µM): -19.7% (inactive)
inhibition ([5]; cisplatin combo, at 5 µM): -6.74%
inhibition [5, 29]: -8.97%
inhibition [5, 30]: -29.9%
inhibition ([5]; single agent, at 5 µM): 0.626%
inhibition ([6]; BGB IC20 combo, at 0.005 µM): -9.07%
inhibition ([6]; BGB IC40 combo, at 0.005 µM): -48.2%
inhibition ([6]; BGB IC40 combo, at 0.05 µM): -39.8%
inhibition ([6]; at 0.5 µM): -35.2% (inactive)
inhibition ([6]; cisplatin combo, at 0.05 µM): -45.3%
inhibition ([6]; cisplatin combo, at 0.5 µM): -48.6%
inhibition ([6]; cisplatin combo, at 5 µM): -19.2%
inhibition ([6]; measured here: 5 uM single agent, at 5 µM): -4.36%
inhibition ([7]; at 0.5 µM): -20.1% (inactive)
inhibition [7, 28]: -4.39%
inhibition [7, 31]: -40%
inhibition [7, 32]: -37.8%
inhibition ([8]; at 0.5 µM): -19.8% (inactive)
inhibition ([8]; measured here: with BGB IC20, at 0.5 µM): -22.3%
inhibition ([8]; measured here: with BGB IC20, at 5 µM): -12.5%
inhibition ([8]; measured here: with cisplatin IC20, at 0.5 µM): -24.3%
inhibition ([8]; measured here: with cisplatin IC20, at 5 µM): -32.4%
inhibition ([8]; single agent, at 5 µM): -9.78%
inhibition ([9]; at 0.5 µM): -33.8% (inactive)
inhibition ([9]; measured here: combination with BGB at IC20, at 0.5 µM): -36.3%
inhibition ([9]; measured here: combination with cisplatin at IC20, at 0.5 µM): -11%
inhibition ([10]; at 0.5 µM): -11.8% (inactive)
inhibition ([10]; measured here: combo with BGB at IC20, at 0.5 µM): -17.8%
inhibition ([10]; measured here: combo with cisplatin at IC20, at 0.5 µM): -8.28%
inhibition ([11]; at 0.5 µM): -8.53% (inactive)
inhibition ([11]; measured here: inhibition with BGB combination, at 0.05 µM): 3.53%
inhibition ([11]; measured here: inhibition with cisplatin combination, at 0.05 µM): -7.7%
inhibition ([12]; at 0.5 µM): -7.6% (inactive)
inhibition [12, 31]: -4.15%
inhibition [12, 32]: 0.394%
inhibition ([13]; at 0.5 µM): -6.2% (inactive)
inhibition ([13]; measured here: BGB combination, at 0.5 µM): -13%
inhibition ([13]; measured here: BGB combination, at 5 µM): -6.36%
inhibition ([13]; measured here: cisplatin combination, at 0.5 µM): 1.75%
inhibition ([13]; measured here: cisplatin combination, at 5 µM): 6.49%
inhibition ([14]; BGB combination, concentration series, at 5 µM): 0.582%
inhibition ([14]; at 0.5 µM): -4.66% (inactive)
inhibition ([14]; cisplatin combination, concentration series, at 5 µM): -5.09%
inhibition [15]: -7.65% (inactive)
inhibition ([15]; measured here: combo with BGB IC20): -3.78%
inhibition ([15]; measured here: combo with cisplatin IC20): -9.79%
inhibition ([16]; at 0.5 µM): 1.74% (inactive)
inhibition ([16]; cisplatin combination, at 0.5 µM): 3.64%
inhibition ([16]; cisplatin combination, at 5 µM): -6.4%
inhibition ([16]; measured here: BGB IC40 combination 0.05 uM, at 0.05 µM): 80.8%
inhibition ([16]; single agent, at 5 µM): 1.94%
inhibition ([17]; at 0.5 µM): -0.87% (inactive)
inhibition ([17]; cisplatin combo, at 5 µM): -1.64%
inhibition ([17]; measured here: BGB IC40 combination, at 0.05 µM): 1.84%
inhibition [17, 31]: 9.53%
inhibition ([17]; single agent, at 5 µM): -21.6%
inhibition ([18]; at 0.5 µM): -4.03% (inactive)
inhibition [18, 29]: -16.1%
inhibition [18, 30]: 2%
inhibition ([18]; single agent, at 0.05 µM): -14.2%
inhibition ([18]; single agent, at 5 µM): -34.2%

Cc1ccc(NC2=CC(=O)c3sc(C)nc3C2=O)cc1
parasite load remaining [19]: 21% (inactive)
viability [19]: 105%
remaining activity [1]: 117% (inactive)
fold change [2, 24]: 0.814 (inactive)
fold change [2, 25]: 0.845
cell count [2, 26]: 1060
cell count [2, 27]: 1300
z-score [3]: -0.705 (inactive)

C=CC(=O)c1ccc2ccccc2c1
survival [20]: 46.4 (inactive)
remaining activity [1]: 118% (inactive)
fold change [2, 24]: 0.911 (inactive)
fold change [2, 25]: 1.23
cell count [2, 26]: 8570
cell count [2, 27]: 9410
z-score [3]: -0.58 (inactive)

NS(=O)(=O)c1cccc2c1c([N+](=O)[O-])cc1nc(O)c(O)nc12
period change [21]: 0.35 h (inactive)
inhibition [22]: -6% (inactive)
fluorescence ratio (interference) [23]: 1 (inactive)
remaining activity [1]: 120% (inactive)
fold change [2, 24]: 1.03 (inactive) and 0.923 (inactive)
fold change [2, 25]: 1.03 and 0.947
cell count [2, 26]: 11000 and 9080
cell count [2, 27]: 10700 and 9830
z-score [3]: 0.68 (inactive) and 0.65 (inactive)
